Laboratory results from PubChem BioAssay (NCATS).
Results filed as inconclusive are left out. Values without a mark were called inactive. The source made the active and inactive calls. The call rests on the fitted dose curve; tested in HEK293 reporter line.

test: qHTS for Inhibitors of the Functional Ribonucleoprotein Complex (vRNP) of Lymphocytic Choriomeningitis Arenaviruses (LCMV): Viability assay - alamar blue signal for LCMV Primary Screen (AID 1347085); conditions: alamar blue viability counter-screen, LCMV vRNP screen cells; series mostly up to 57.5 µM; activity change, negative = lower viability: at the top concentration; further: nearly all actives have a fitted effect of over 80% in size
On the % scale 0 is the no-effect control and ±100 the full control effect.

Compared with `NC(Cc1ccc(N(CCCl)CCCl)cc1)C(=O)O` (centres undefined), `NNC(=O)c1ccc(O)cc1` is higher in “activity change, negative = lower viability” value: -22.7% for the first, 14.8% for the second.

Going from `CCCN1CCc2cccc3c2[C@H]1Cc1ccc(O)c(O)c1-3` to `CCCN1CCc2cc(O)cc3c2[C@H]1Cc1ccc(O)c(O)c1-3`, the “activity change, negative = lower viability” value falls from 3.79% to -7.07%.

Going from `CC(N)[C@H](O)c1ccc(O)c(O)c1` (some centres undefined) to `NCC(O)c1cc(O)c(O)cc1F` (centres undefined), the “activity change, negative = lower viability” value rises from 3.46% to 15.1%.

Going from `CCOC(=O)c1ncn2c1[C@@H]1CCCN1C(=O)c1cc(OC)ccc1-2` to `COc1ccc2c(c1)C13CCCCC1C(C2)N(C)CC3` (centres undefined), the “activity change, negative = lower viability” value rises from -15% to -3.87%.

Compared with `c1ccc2c(N3CCNCC3)cccc2c1`, `C[N+]1(C)CCN(c2ccccc2)CC1` is higher in “activity change, negative = lower viability” value: -2.44% for the first, 12.7% for the second.

Going from `Cc1o[nH]c(=O)c1CC(N)C(=O)O` (centres undefined) to `C/C(O)=C(\C#N)C(=O)Nc1cc(Br)ccc1Br`, the “activity change, negative = lower viability” value rises from -0.31% to 34.3%.

Going from `C[N+](C)(C)CC#CCN1CCCC1=O` to `N#CCCN`, the “activity change, negative = lower viability” value rises from 2.23% to 3.58%.

Compared with `NC(N)=Nc1ccc2[nH]c3c(c2c1)C[C@@]1(O)[C@H]2Cc4ccc(O)c5c4[C@@]1(CCN2CC1CC1)[C@H]3O5`, `CN1CCc2cc(O)cc3c2[C@H]1Cc1ccc(O)c(O)c1-3` is lower in “activity change, negative = lower viability” value: 15.8% for the first, -4.62% for the second.

First: OC1CCCCC1N1CCC(c2ccccc2)CC1 (centres undefined)
Second: C[N+]1(C)C2CCC1CC(OC(=O)c1c[nH]c3ccccc13)C2 (centres undefined)
The “activity change, negative = lower viability” value of the first is higher: -5.82% for the first, -8.08% for the second.

With `NC(C(=O)O)c1cc(=O)[nH]o1` (centres undefined) the Potency was “inactive”.
In the case of `O=C1C=CC(=O)C=C1`, the Potency is reported as “inactive”.
In the case of `CC(=O)c1c(O)c(C)c(O)c(Cc2c(O)c3c(c(C(=O)/C=C/c4ccccc4)c2O)OC(C)(C)C=C3)c1O`, the Potency is reported as “inactive”.
For `NC(=O)CI`, the Potency was “inactive”.
With `NC(Cc1cc(O)c(O)cc1O)C(=O)O` (centres undefined) the Potency was “inactive”.
With `CN(N=O)c1cc(O)ccc1O` the Potency was “inactive”.
